Test results as given in PubChem BioAssay AID1053205 (Broad Institute, 2014).
Potency and affinity values are given separately. Results filed as inconclusive are left out. The source made the active and inactive calls.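 Rule for the calls: active = compounds lowering the FRET ratio whose fitted half-maximal concentration is at most twice their top tested dose; inconclusive = flat partial drop between 30 and 70 percent, or bad fit; inactive = the rest.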

Biological target: Voltage-dependent L-type calcium channel subunit alpha-1D (Homo sapiens) (UniProt Q01668)
Test: inhibitors of CaV1.3 ICDI-IQ binding, dose response, cell-based, HEK293, YFP-IQ/CFP-ICDI FRET, cherry-picks (AID 1053205);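 note: 0% = median of neutral control wells and -100% = median of positive control wells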
Details: HEK293 YFP-IQ/CFP-ICDI FRET ratio, 10 min; series mostly up to 35 µM; FRET change, negative = inhibition: at the top concentration

Voltage-dependent L-type calcium channel subunit alpha-1D (Homo sapiens), sequence (Q01668 whole entry, looked up): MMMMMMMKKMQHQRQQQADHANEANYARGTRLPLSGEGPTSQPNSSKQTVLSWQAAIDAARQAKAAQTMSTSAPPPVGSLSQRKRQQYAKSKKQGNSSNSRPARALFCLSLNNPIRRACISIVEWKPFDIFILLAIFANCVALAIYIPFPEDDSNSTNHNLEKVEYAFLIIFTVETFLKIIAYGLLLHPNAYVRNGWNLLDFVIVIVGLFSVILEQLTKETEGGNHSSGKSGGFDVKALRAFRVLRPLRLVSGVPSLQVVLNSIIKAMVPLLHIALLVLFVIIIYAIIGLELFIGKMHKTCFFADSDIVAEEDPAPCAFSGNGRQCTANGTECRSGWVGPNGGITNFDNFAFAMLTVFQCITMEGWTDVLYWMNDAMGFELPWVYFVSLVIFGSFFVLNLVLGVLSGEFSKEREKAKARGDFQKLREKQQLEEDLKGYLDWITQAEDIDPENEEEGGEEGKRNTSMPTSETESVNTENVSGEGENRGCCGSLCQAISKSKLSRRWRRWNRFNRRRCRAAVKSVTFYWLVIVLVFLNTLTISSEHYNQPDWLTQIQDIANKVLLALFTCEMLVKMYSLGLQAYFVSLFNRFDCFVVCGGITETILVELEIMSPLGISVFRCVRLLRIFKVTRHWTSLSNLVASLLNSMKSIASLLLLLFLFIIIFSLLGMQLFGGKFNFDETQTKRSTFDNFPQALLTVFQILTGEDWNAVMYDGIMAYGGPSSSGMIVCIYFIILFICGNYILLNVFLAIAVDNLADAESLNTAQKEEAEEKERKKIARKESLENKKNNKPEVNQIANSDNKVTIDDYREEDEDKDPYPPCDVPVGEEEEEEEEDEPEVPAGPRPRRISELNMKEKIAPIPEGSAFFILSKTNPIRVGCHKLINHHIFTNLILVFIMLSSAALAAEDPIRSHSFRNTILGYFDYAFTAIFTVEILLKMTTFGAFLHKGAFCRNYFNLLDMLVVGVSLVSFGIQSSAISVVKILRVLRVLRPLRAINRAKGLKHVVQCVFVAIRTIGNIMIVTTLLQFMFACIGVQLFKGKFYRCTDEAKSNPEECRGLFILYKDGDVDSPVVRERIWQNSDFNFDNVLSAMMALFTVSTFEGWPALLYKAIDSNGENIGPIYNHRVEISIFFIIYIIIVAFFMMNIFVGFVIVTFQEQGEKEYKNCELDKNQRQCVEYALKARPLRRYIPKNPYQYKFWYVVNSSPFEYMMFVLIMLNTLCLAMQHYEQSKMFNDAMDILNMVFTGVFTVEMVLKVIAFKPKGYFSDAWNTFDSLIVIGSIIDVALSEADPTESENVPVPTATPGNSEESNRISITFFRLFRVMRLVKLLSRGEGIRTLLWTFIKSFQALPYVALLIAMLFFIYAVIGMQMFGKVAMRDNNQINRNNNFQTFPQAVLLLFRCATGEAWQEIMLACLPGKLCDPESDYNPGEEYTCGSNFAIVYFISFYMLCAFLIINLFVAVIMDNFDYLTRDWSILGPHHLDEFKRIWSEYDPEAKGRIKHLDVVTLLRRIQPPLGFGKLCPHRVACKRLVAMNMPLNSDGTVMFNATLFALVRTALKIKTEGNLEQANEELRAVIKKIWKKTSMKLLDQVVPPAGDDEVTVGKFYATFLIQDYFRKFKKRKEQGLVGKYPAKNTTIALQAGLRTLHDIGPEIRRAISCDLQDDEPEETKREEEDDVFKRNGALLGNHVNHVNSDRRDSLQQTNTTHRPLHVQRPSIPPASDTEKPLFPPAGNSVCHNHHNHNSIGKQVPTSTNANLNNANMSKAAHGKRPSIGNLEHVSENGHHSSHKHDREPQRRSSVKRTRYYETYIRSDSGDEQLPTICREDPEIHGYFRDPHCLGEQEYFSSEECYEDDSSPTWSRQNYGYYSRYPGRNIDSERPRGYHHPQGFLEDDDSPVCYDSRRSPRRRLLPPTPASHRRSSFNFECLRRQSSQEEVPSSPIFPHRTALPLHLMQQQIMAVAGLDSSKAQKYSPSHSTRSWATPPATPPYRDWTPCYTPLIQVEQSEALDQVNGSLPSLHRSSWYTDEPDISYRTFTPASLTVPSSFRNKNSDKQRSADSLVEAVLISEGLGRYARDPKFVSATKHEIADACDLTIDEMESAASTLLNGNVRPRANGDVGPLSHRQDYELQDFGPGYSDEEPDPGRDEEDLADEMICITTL

FRET change, negative = inhibition, inactive:
O=C(CCc1c[nH]c2ccccc12)OCC(=O)c1ccccc1 -6.7%, [O-]/[N+](=C/c1ccccc1)c1ccccc1 -4.36%, Cc1ccc(-c2nc3ccsc3c(=O)[nH]2)cc1 22.7%, CCn1c(=NC(=O)CSC(C)=O)sc2cc(OC)ccc21 -3.91%, O=C(Cc1csc(-c2ccccc2)n1)NCc1ccccc1F 17.4%, Cc1ccc2nc3c(cc(C(=O)NCc4ccccc4)c(=N)n3CCCn3ccnc3)c(=O)n2c1 404%, COC(=O)C1=CN(Cc2ccc(OC)c(OC)c2)C=C(C(=O)OC)C1c1cccc(F)c1 106%, N=c1oc2cc(O)ccc2cc1C(=O)Nc1ccc(Br)cc1 244%, CCN(CC)Cc1c(O)c(Cl)cc2c(C)cc(=O)oc12 3.23%, Cc1cccn2c(=O)c3cc(C(=O)NCc4ccco4)c(=N)n(CCc4ccccc4)c3nc12 178% [at 16 µM], C[C@H](NC(=O)c1nc[nH]c1C(=O)N[C@@H](Cc1ccccc1)C(=O)OC(C)(C)C)C(=O)OCc1ccccc1 10.4%, CCOc1ccc2nc(NCCCNC(=O)c3cc(OC)c(OC)c(OC)c3)c(C#N)cc2c1 449%, CSC1=NSC2=NC(=O)/C(=C/c3coc4ccc(O)cc4c3=O)C(=N)N12 380%, Cc1cc(-c2nc3cccnc3s2)ccc1NS(=O)(=O)c1cccs1 91.9%, COCCNC(=S)N/N=C/c1ccc(-c2ccc([N+](=O)[O-])cc2)o1 399%, O=C(Nc1ccc2c(c1)OCCO2)c1ccc(NC(=O)C2CCCO2)cc1 (stereo not drawn) 145%, COc1ccc(C(=O)Oc2cc(N)n(S(=O)(=O)c3ccccc3)n2)cc1 0.324%, Cc1noc(C)c1S(=O)(=O)N(CC(=O)N1CCCCCC1)c1ccc(C(C)C)cc1 150%
